Measured values taken from PubChem BioAssay (NCI).
Where “and” joins values, the source holds several entries; their conditions need not be identical. Equal values may be shown once. Compounds without any hit were thinned out: in the full panel of roughly 83,000, 20% have a hit.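 A percent growth of 40 corresponds to 60% growth inhibition; 0 means no net growth; -100 means all cells died. Active threshold: below 10.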 Calls of active or inactive are those of the source.

Experiments:
Assay in all cases: NCI-60 one-dose screen, 48 h (100 = growth as untreated, 0 = no growth, -100 = all killed)
Conditions in all cases: 10 µM unless noted
[1] = system: HCT-15 colon
[2] = system: HT29 colon
[3] = system: SNB-75 CNS
[4] = system: SNB-19 CNS
[5] = system: U251 CNS
[6] = system: PC-3 prostate
[7] = system: SK-MEL-5 melanoma
[8] = system: UACC-62 melanoma
[9] = system: SK-MEL-28 melanoma
[10] = system: LOX IMVI melanoma

SMILES	growth [1]	growth [2]	growth [3]	growth [4]	growth [5]	growth [6]	growth [7]	growth [8]	growth [9]	growth [10]
COc1cc(C2c3cc4c(cc3C(OC(=O)C[n+]3ccccc3)C3COC(=O)C23)OCO4)cc(OC)c1OC (stereo unspecified)	4.19% (active)	4.68% (active)	48.3% (inactive)	27.5% (inactive)	2.86% (active)	35% (inactive)	-32.5% (active)	15.9% (inactive)	61.6% (inactive)	
Nc1nc(-c2ccccn2)cc(-c2cc(-c3ccccn3)nc(N)n2)n1	97% (inactive)	120% (inactive)	143% (inactive)	101% (inactive)	109% (inactive)	99.3% (inactive)	105% (inactive)	102% (inactive)	113% (inactive)	
Clc1ccc(/C=C/c2ccc3ccccc3n2)cc1	26.6% (inactive) and 96.4% (inactive) and 81.7% (inactive)	2.32% (active) and 79.3% (inactive) and 71.1% (inactive)	-21.1% (active) and 98.7% (inactive) and 88.1% (inactive)	42.2% (inactive) and 96.2% (inactive) and 98.8% (inactive)		31.3% (inactive) and 271% (inactive) and 92% (inactive)	24.4% (inactive) and 88.9% (inactive) and 81.9% (inactive)	43.1% (inactive) and 78.5% (inactive) and 75.8% (inactive)	57.5% (inactive) and 166% (inactive) and 101% (inactive)	18.3% (inactive) and 83% (inactive) and 82.5% (inactive)
CC(C)(C)C1CCC(=NO)CC1 (stereo unspecified)	106% (inactive)	95% (inactive)	85.6% (inactive)	96% (inactive)	99.9% (inactive)	86.7% (inactive)	104% (inactive)	99.4% (inactive)	110% (inactive)	
O=C1c2ccccc2C(c2ccccc2)C1c1ccccc1 (stereo unspecified)	71.8% (inactive)	98.9% (inactive)	63.5% (inactive)	91.9% (inactive)	101% (inactive)	80.7% (inactive)	87.5% (inactive)	67.8% (inactive)	111% (inactive)	
COc1ccc(C(=O)C(O)c2ccc(OC)cc2)cc1 (stereo unspecified)	110% (inactive) and 107% (inactive)	106% (inactive) and 111% (inactive)	98% (inactive) and 94.1% (inactive)	109% (inactive) and 111% (inactive)		93.9% (inactive) and 92.2% (inactive)	105% (inactive)	100% (inactive) and 105% (inactive)	114% (inactive) and 109% (inactive)	96.4% (inactive) and 98.4% (inactive)
OCCCc1ccccc1	100% (inactive)	94.9% (inactive)	88.7% (inactive)	99.3% (inactive)		100% (inactive)	103% (inactive)	96.2% (inactive)	108% (inactive)	107% (inactive)
CCNCc1ccccc1	112% (inactive)	98.8% (inactive)	102% (inactive)	109% (inactive)	101% (inactive)	103% (inactive)	108% (inactive)	100% (inactive)	96.9% (inactive)	
COc1cc(NCCCCCCCNC(C)C)c2nccc(C)c2c1	89.2% (inactive) and 58.5% (inactive)	53.7% (inactive) and 14.2% (inactive)	74.4% (inactive) and 61.1% (inactive)	90.9% (inactive) and 74.2% (inactive)		58.1% (inactive) and 75.9% (inactive)	84.3% (inactive) and 64.8% (inactive)	88.2% (inactive) and 3.49% (active)	105% (inactive) and 91.4% (inactive)	92.5% (inactive) and 54.7% (inactive)
OCc1ccccc1F	15% (inactive)	31.3% (inactive)	126% (inactive)	103% (inactive)	80.5% (inactive)	71.9% (inactive)	95.7% (inactive)	84% (inactive)	103% (inactive)	
CC(=O)Oc1ccc(C2(c3ccc(OC(C)=O)cc3)C(=O)Nc3ccccc32)cc1	67.3% (inactive) and 73% (inactive)	112% (inactive) and 131% (inactive)	85.3% (inactive) and 158% (inactive)	108% (inactive) and 101% (inactive)		65.3% (inactive) and 52.3% (inactive)	96.8% (inactive) and 95% (inactive)	84.2% (inactive) and 87.3% (inactive)	99.6% (inactive) and 108% (inactive)	53.9% (inactive) and 46.7% (inactive)
O=C(c1ccncc1)c1c(Cc2ccccc2)ccc2ccccc12	91.5% (inactive)	84.9% (inactive)	90.4% (inactive)	96.7% (inactive)		83% (inactive)	80.1% (inactive)	66.3% (inactive)	90.2% (inactive)	90.8% (inactive)
O=[N+]([O-])c1ccc(NC2CCCCC2)nc1	106% (inactive) and 102% (inactive)	106% (inactive) and 104% (inactive)	102% (inactive) and 96.9% (inactive)	103% (inactive) and 108% (inactive)	107% (inactive) and 101% (inactive)	105% (inactive) and 98% (inactive)	112% (inactive) and 106% (inactive)	104% (inactive) and 92.2% (inactive)	128% (inactive) and 111% (inactive)	
COC(=O)c1nc(=S)[nH]c(C(=O)OC)c1C(=O)c1ccccc1	103% (inactive)	109% (inactive)	86.6% (inactive)	102% (inactive)	105% (inactive)	91.2% (inactive)	103% (inactive)	92.6% (inactive)	105% (inactive)	
Cc1ccc(N)cc1S(=O)(=O)O	107% (inactive) and 113% (inactive)	95.3% (inactive) and 124% (inactive)	97.3% (inactive)	107% (inactive) and 108% (inactive)		98.9% (inactive)	112% (inactive) and 109% (inactive)	105% (inactive) and 108% (inactive)	109% (inactive) and 113% (inactive)	105% (inactive) and 109% (inactive)
Cc1cc2nc3ccc(=[N+](C)C)cc-3sc2cc1N	8.48% (active) and 7.46% (active)	3.91% (active) and 19.4% (inactive)	88.2% (inactive) and 22.1% (inactive)	-17.2% (active) and -4.45% (active)	1.01% (active) and -31% (active)	-1.87% (active) and -5.43% (active)	-92.2% (active) and -90.1% (active)	-31.9% (active) and 23.3% (inactive)	-9.76% (active) and 20.1% (inactive)	-19.1% (active) and -29.2% (active)
CCOc1ccc(/C=C\C(=O)O)cc1	105% (inactive)	105% (inactive)	104% (inactive)	106% (inactive)	103% (inactive)	102% (inactive)	108% (inactive)	109% (inactive)	107% (inactive)	
C=CCN1C(=O)c2ccccc2C1=O	109% (inactive)	122% (inactive)	95.9% (inactive)	98.1% (inactive)		96.6% (inactive)	101% (inactive)	90.8% (inactive)	108% (inactive)	94.7% (inactive)
CC1(C)CC(=O)NC1=O	110% (inactive)	99.8% (inactive)	82% (inactive)	101% (inactive)	101% (inactive)	104% (inactive)	100% (inactive)	99.6% (inactive)	105% (inactive)	95.9% (inactive)
CCOC(=O)c1ccncc1	108% (inactive)	104% (inactive)	108% (inactive)	111% (inactive)		97.5% (inactive)	95.8% (inactive)	101% (inactive)	110% (inactive)	99% (inactive)
Nc1[nH][nH]c(=O)c1N=Nc1ccccc1	96.3% (inactive) and 106% (inactive)	107% (inactive) and 88.8% (inactive)	79.3% (inactive) and 111% (inactive)	99.5% (inactive) and 112% (inactive)		99% (inactive) and 101% (inactive)	104% (inactive) and 99.5% (inactive)	96.3% (inactive) and 109% (inactive)	111% (inactive) and 118% (inactive)	105% (inactive) and 100% (inactive)
COC(=O)c1nc(N)nc(C(=O)OC)c1C(=O)c1ccc(F)cc1	103% (inactive)	115% (inactive)	99.1% (inactive)	103% (inactive)	102% (inactive)	104% (inactive)	103% (inactive)	105% (inactive)	115% (inactive)	98.6% (inactive)
